From the supplement of paper PMC4466140

What follows are binders tested against AgAbp1 (assay: SPOT peptide array binding signal intensity (averaged, normalized) (arbitrary units (background-subtracted, floor 0; scale differs between SH3 domains)); higher = stronger binding of the SH3 domain to the peptide).
Outline: (§1)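 The binding signal is the normalized, background-subtracted spot intensity averaged over replicates; its arbitrary units differ between domains. It was obtained by incubating 10 μg/ml GST-fused SH3 domains from four yeast species overnight at 4°C in TBS-based blocking buffer on cellulose membranes with synthetic 15-mer peptides, cysteines replaced by serines, then detecting with anti-GST antibody, HRP anti-mouse secondary and luminol.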

Binder	SPOT peptide array binding signal intensity
WTQRRGPLVVYAEDN	≤ 0

What follows are binders tested against AgBbc1 in the same assay as above.
Outline: as §1

Binder	SPOT peptide array binding signal intensity
WTQRRGPLVVYAEDN	7

What follows are binders tested against AgBem1-D1 in the same assay as above.
Outline: as §1

Binder	SPOT peptide array binding signal intensity
WTQRRGPLVVYAEDN	102

Each binder was assayed against AgBzz1-D1 in the same assay as above.
Outline: as §1

Binder	SPOT peptide array binding signal intensity
WTQRRGPLVVYAEDN	11

What follows are binders tested against AgBzz1-D2 in the same assay as above.
Outline: as §1

Binder	SPOT peptide array binding signal intensity
WTQRRGPLVVYAEDN	22.5

The binders below were run against AgCyk3 in the same assay as above.
Outline: as §1

Binder	SPOT peptide array binding signal intensity
WTQRRGPLVVYAEDN	0.5

Each binder was assayed against AgFus1 in the same assay as above.
Outline: as §1

Binder	SPOT peptide array binding signal intensity
WTQRRGPLVVYAEDN	35.5

The binders below were run against AgHof1 in the same assay as above.
Outline: as §1

Binder	SPOT peptide array binding signal intensity
WTQRRGPLVVYAEDN	15.5

What follows are binders tested against AgHse1 in the same assay as above.
Outline: as §1

Binder	SPOT peptide array binding signal intensity
WTQRRGPLVVYAEDN	20.5

These binders were tested against AgLsb1 in the same assay as above.
Outline: as §1

Binder	SPOT peptide array binding signal intensity
WTQRRGPLVVYAEDN	4

What follows are binders tested against AgLsb4 in the same assay as above.
Outline: as §1

Binder	SPOT peptide array binding signal intensity
WTQRRGPLVVYAEDN	17.5

These binders were tested against AgMyo5 in the same assay as above.
Outline: as §1

Binder	SPOT peptide array binding signal intensity
WTQRRGPLVVYAEDN	3

These binders were tested against AgNbp2 in the same assay as above.
Outline: as §1

Binder	SPOT peptide array binding signal intensity
WTQRRGPLVVYAEDN	≤ 0

These binders were tested against AgRvs167 in the same assay as above.
Outline: as §1

Binder	SPOT peptide array binding signal intensity
WTQRRGPLVVYAEDN	1.17

What follows are binders tested against AgSho1 in the same assay as above.
Outline: as §1

Binder	SPOT peptide array binding signal intensity
WTQRRGPLVVYAEDN	4

These binders were tested against AgSla1-D1-D2 in the same assay as above.
Outline: as §1

Binder	SPOT peptide array binding signal intensity
WTQRRGPLVVYAEDN	20

Each binder was assayed against AgSla1-D3 in the same assay as above.
Outline: as §1

Binder	SPOT peptide array binding signal intensity
WTQRRGPLVVYAEDN	2

Each binder was assayed against CaAbp1-D1 in the same assay as above.
Outline: as §1

Binder	SPOT peptide array binding signal intensity
WTQRRGPLVVYAEDN	≤ 0

Each binder was assayed against CaAbp1-D2 in the same assay as above.
Outline: as §1

Binder	SPOT peptide array binding signal intensity
WTQRRGPLVVYAEDN	≤ 0

The binders below were run against CaBbc1 in the same assay as above.
Outline: as §1

Binder	SPOT peptide array binding signal intensity
WTQRRGPLVVYAEDN	27.2

What follows are binders tested against CaBem1-D1 in the same assay as above.
Outline: as §1

Binder	SPOT peptide array binding signal intensity
WTQRRGPLVVYAEDN	3

What follows are binders tested against CaBzz1-D1 in the same assay as above.
Outline: as §1

Binder	SPOT peptide array binding signal intensity
WTQRRGPLVVYAEDN	286

What follows are binders tested against CaBzz1-D2 in the same assay as above.
Outline: as §1

Binder	SPOT peptide array binding signal intensity
WTQRRGPLVVYAEDN	142

These binders were tested against CaCyk3 in the same assay as above.
Outline: as §1

Binder	SPOT peptide array binding signal intensity
WTQRRGPLVVYAEDN	18

These binders were tested against CaFus1 in the same assay as above.
Outline: as §1

Binder	SPOT peptide array binding signal intensity
WTQRRGPLVVYAEDN	190

Each binder was assayed against CaHof1 in the same assay as above.
Outline: as §1

Binder	SPOT peptide array binding signal intensity
WTQRRGPLVVYAEDN	1.5

These binders were tested against CaHse1 in the same assay as above.
Outline: as §1

Binder	SPOT peptide array binding signal intensity
WTQRRGPLVVYAEDN	6.25

What follows are binders tested against CaLsb1 in the same assay as above.
Outline: as §1

Binder	SPOT peptide array binding signal intensity
WTQRRGPLVVYAEDN	6.5

These binders were tested against CaLsb4 in the same assay as above.
Outline: as §1

Binder	SPOT peptide array binding signal intensity
WTQRRGPLVVYAEDN	29.5

These binders were tested against CaMyo5 in the same assay as above.
Outline: as §1

Binder	SPOT peptide array binding signal intensity
WTQRRGPLVVYAEDN	26

The binders below were run against CaNbp2 in the same assay as above.
Outline: as §1

Binder	SPOT peptide array binding signal intensity
WTQRRGPLVVYAEDN	44.5
VFQFQMPTTPISTKM	985

Each binder was assayed against CaRvs167 in the same assay as above.
Outline: as §1

Binder	SPOT peptide array binding signal intensity
WTQRRGPLVVYAEDN	12.2
VFQFQMPTTPISTKM	32.7

These binders were tested against CaRvs167-3 in the same assay as above.
Outline: as §1

Binder	SPOT peptide array binding signal intensity
WTQRRGPLVVYAEDN	3.5
VFQFQMPTTPISTKM	4.5

These binders were tested against CaSho1 in the same assay as above.
Outline: as §1

Binder	SPOT peptide array binding signal intensity
WTQRRGPLVVYAEDN	32
VFQFQMPTTPISTKM	922

Each binder was assayed against CaSla1-D1-D2 in the same assay as above.
Outline: as §1

Binder	SPOT peptide array binding signal intensity
WTQRRGPLVVYAEDN	≤ 0
VFQFQMPTTPISTKM	404

The binders below were run against CaSla1-D3 in the same assay as above.
Outline: as §1

Binder	SPOT peptide array binding signal intensity
WTQRRGPLVVYAEDN	0.25
VFQFQMPTTPISTKM	454

The binders below were run against ScAbp1 in the same assay as above.
Outline: as §1

Binder	SPOT peptide array binding signal intensity
WTQRRGPLVVYAEDN	1
VFQFQMPTTPISTKM	4

What follows are binders tested against ScBbc1 in the same assay as above.
Outline: as §1

Binder	SPOT peptide array binding signal intensity
WTQRRGPLVVYAEDN	≤ 0
VFQFQMPTTPISTKM	≤ 0

Each binder was assayed against ScBem1-D1 in the same assay as above.
Outline: as §1

Binder	SPOT peptide array binding signal intensity
WTQRRGPLVVYAEDN	11.5
VFQFQMPTTPISTKM	1

These binders were tested against ScBzz1-D1 in the same assay as above.
Outline: as §1

Binder	SPOT peptide array binding signal intensity
WTQRRGPLVVYAEDN	28
VFQFQMPTTPISTKM	10

The binders below were run against ScBzz1-D2 in the same assay as above.
Outline: as §1

Binder	SPOT peptide array binding signal intensity
WTQRRGPLVVYAEDN	58
VFQFQMPTTPISTKM	25

The binders below were run against ScCyk3 in the same assay as above.
Outline: as §1

Binder	SPOT peptide array binding signal intensity
WTQRRGPLVVYAEDN	10
VFQFQMPTTPISTKM	13

These binders were tested against ScFus1 in the same assay as above.
Outline: as §1

Binder	SPOT peptide array binding signal intensity
WTQRRGPLVVYAEDN	28.5
VFQFQMPTTPISTKM	327

Each binder was assayed against ScHof1 in the same assay as above.
Outline: as §1

Binder	SPOT peptide array binding signal intensity
WTQRRGPLVVYAEDN	0.5
VFQFQMPTTPISTKM	≤ 0

What follows are binders tested against ScHse1 in the same assay as above.
Outline: as §1

Binder	SPOT peptide array binding signal intensity
WTQRRGPLVVYAEDN	140
VFQFQMPTTPISTKM	254

These binders were tested against ScLsb1 in the same assay as above.
Outline: as §1

Binder	SPOT peptide array binding signal intensity
WTQRRGPLVVYAEDN	3.5
VFQFQMPTTPISTKM	46.5

These binders were tested against ScLsb2 in the same assay as above.
Outline: as §1

Binder	SPOT peptide array binding signal intensity
WTQRRGPLVVYAEDN	≤ 0
VFQFQMPTTPISTKM	≤ 0

These binders were tested against ScLsb3 in the same assay as above.
Outline: as §1

Binder	SPOT peptide array binding signal intensity
WTQRRGPLVVYAEDN	5
VFQFQMPTTPISTKM	282

The binders below were run against ScLsb4 in the same assay as above.
Outline: as §1

Binder	SPOT peptide array binding signal intensity
WTQRRGPLVVYAEDN	≤ 0
VFQFQMPTTPISTKM	124

These binders were tested against ScMyo3 in the same assay as above.
Outline: as §1

Binder	SPOT peptide array binding signal intensity
WTQRRGPLVVYAEDN	16
VFQFQMPTTPISTKM	20.8

These binders were tested against ScMyo5 in the same assay as above.
Outline: as §1

Binder	SPOT peptide array binding signal intensity
WTQRRGPLVVYAEDN	9
VFQFQMPTTPISTKM	8

These binders were tested against ScNbp2 in the same assay as above.
Outline: as §1

Binder	SPOT peptide array binding signal intensity
WTQRRGPLVVYAEDN	1.5
VFQFQMPTTPISTKM	636

What follows are binders tested against ScPex13 in the same assay as above.
Outline: as §1

Binder	SPOT peptide array binding signal intensity
WTQRRGPLVVYAEDN	1
VFQFQMPTTPISTKM	186

These binders were tested against ScRvs167 in the same assay as above.
Outline: as §1

Binder	SPOT peptide array binding signal intensity
WTQRRGPLVVYAEDN	20.8
VFQFQMPTTPISTKM	11.8

What follows are binders tested against ScSho1 in the same assay as above.
Outline: as §1

Binder	SPOT peptide array binding signal intensity
WTQRRGPLVVYAEDN	≤ 0
VFQFQMPTTPISTKM	530

The binders below were run against ScSla1-D1-D2 in the same assay as above.
Outline: as §1

Binder	SPOT peptide array binding signal intensity
WTQRRGPLVVYAEDN	≤ 0
VFQFQMPTTPISTKM	245

These binders were tested against ScSla1-D3 in the same assay as above.
Outline: as §1

Binder	SPOT peptide array binding signal intensity
WTQRRGPLVVYAEDN	9
VFQFQMPTTPISTKM	228

These binders were tested against SpAbp1-D1 in the same assay as above.
Outline: as §1

Binder	SPOT peptide array binding signal intensity
WTQRRGPLVVYAEDN	6
VFQFQMPTTPISTKM	21

These binders were tested against SpBbc1 in the same assay as above.
Outline: as §1

Binder	SPOT peptide array binding signal intensity
WTQRRGPLVVYAEDN	2.75
VFQFQMPTTPISTKM	2.5

These binders were tested against SpBzz1-D1 in the same assay as above.
Outline: as §1

Binder	SPOT peptide array binding signal intensity
WTQRRGPLVVYAEDN	458
VFQFQMPTTPISTKM	324

What follows are binders tested against SpBzz1-D2 in the same assay as above.
Outline: as §1

Binder	SPOT peptide array binding signal intensity
WTQRRGPLVVYAEDN	≤ 0
VFQFQMPTTPISTKM	4.25

Each binder was assayed against SpCyk3 in the same assay as above.
Outline: as §1

Binder	SPOT peptide array binding signal intensity
WTQRRGPLVVYAEDN	7
VFQFQMPTTPISTKM	4

These binders were tested against SpHof1 in the same assay as above.
Outline: as §1

Binder	SPOT peptide array binding signal intensity
WTQRRGPLVVYAEDN	29.5
VFQFQMPTTPISTKM	52.5

What follows are binders tested against SpHof1-2 in the same assay as above.
Outline: as §1

Binder	SPOT peptide array binding signal intensity
WTQRRGPLVVYAEDN	22.5
VFQFQMPTTPISTKM	36.5

The binders below were run against SpHof1-3 in the same assay as above.
Outline: as §1

Binder	SPOT peptide array binding signal intensity
WTQRRGPLVVYAEDN	23
VFQFQMPTTPISTKM	18.5

Each binder was assayed against SpHse1 in the same assay as above.
Outline: as §1

Binder	SPOT peptide array binding signal intensity
WTQRRGPLVVYAEDN	66.2
VFQFQMPTTPISTKM	456

These binders were tested against SpLsb1 in the same assay as above.
Outline: as §1

Binder	SPOT peptide array binding signal intensity
WTQRRGPLVVYAEDN	≤ 0
VFQFQMPTTPISTKM	4.5

What follows are binders tested against SpLsb4 in the same assay as above.
Outline: as §1

Binder	SPOT peptide array binding signal intensity
WTQRRGPLVVYAEDN	31
VFQFQMPTTPISTKM	349

These binders were tested against SpMyo1 in the same assay as above.
Outline: as §1

Binder	SPOT peptide array binding signal intensity
WTQRRGPLVVYAEDN	16
VFQFQMPTTPISTKM	85.5

These binders were tested against SpNbp2 in the same assay as above.
Outline: as §1

Binder	SPOT peptide array binding signal intensity
WTQRRGPLVVYAEDN	2
VFQFQMPTTPISTKM	272

The binders below were run against SpPex13 in the same assay as above.
Outline: as §1

Binder	SPOT peptide array binding signal intensity
WTQRRGPLVVYAEDN	19
VFQFQMPTTPISTKM	124

What follows are binders tested against SpRvs167 in the same assay as above.
Outline: as §1

Binder	SPOT peptide array binding signal intensity
WTQRRGPLVVYAEDN	16
VFQFQMPTTPISTKM	27

Each binder was assayed against SpSla1-D1-D2 in the same assay as above.
Outline: as §1

Binder	SPOT peptide array binding signal intensity
WTQRRGPLVVYAEDN	3
VFQFQMPTTPISTKM	3

Each binder was assayed against SpSla1-D3 in the same assay as above.
Outline: as §1

Binder	SPOT peptide array binding signal intensity
WTQRRGPLVVYAEDN	6
VFQFQMPTTPISTKM	297
